Pf growth 96h: Primary qHTS for delayed death inhibitors of the malarial parasite plastid, 96 hour incubation | P. falciparum luciferase reporter growth, 96 h | Potency, µM (top dose mostly 28.7 µM), without a hit: at the highest dose activity change, negative = inhibition, actives largely listed as inhibitors | actives 6.9% (n = 320,000) | AID 504834, 2011; note: potency is the fitted concentration of half-maximal effect; % is set by controls: 0 for no effect and ±100 for the full control effect
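Readout is luminescence from an integrated firefly luciferase in P. falciparum. Red cells, 2% hematocrit and 0.05% parasitemia final, were cultured with compound through two parasite generations (96 hours) at 37 C, 5% CO2.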
CHX counter: Cycloheximide Counterscreen for Small Molecule Inhibitors of Shiga Toxin. cell reporter, cycloheximide protein synthesis inhibition counterscreen. max response, %. actives 12% (n = 300,000). AID 2314, 2010; in the data active = max response mostly above about 13%, no sharp cut-off; inactive = mostly below about 14%; note: read at 38.3 µM for the half of the compounds with a filed dose; 0% is about no effect
Pf growth 48h: Primary qHTS for delayed death inhibitors of the malarial parasite plastid, 48 hour incubation | Potency, µM (doses to about 28.7 µM), for the others: at the highest dose activity change, negative = inhibition, usual class: inhibitors | actives 5.9% (n = 310,000) | P. falciparum luciferase growth in erythrocytes, 48 h; note: potency is the fitted concentration of half-maximal effect; % is set by controls: 0 for no effect and ±100 for the full control effect
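Erythrocytes infected with P. falciparum carrying an integrated firefly luciferase reporter (2% hematocrit, 0.1% parasitemia final) were exposed to compounds in RPMI 1640 with 0.5% Albumax at 37 C, 5% CO2. Growth inhibition was scored as reduced luminescence.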
SARS PLpro yeast: qHTS of Yeast-based Assay for SARS-CoV PLP. S. cerevisiae expressing SARS-CoV PLpro, growth rescue. Potency, µM (titrated, usually from 32.9 µM), inactives show top-dose activity, positive = growth rescue, most hits filed as activators. actives 0.19% (n = 330,000); calls by dose curve; note: potency is the fitted concentration of half-maximal effect; 0% is about no effect; nearly all actives have a fitted effect of over 55% in size
Shiga toxin inh: A qHTS for Small Molecule Inhibitors of Shiga Toxin; Vero cells, Shiga toxin protein synthesis inhibition reporter; inhibition, % at 38.7 µM; actives 9.2% (n = 290,000); in the data active = inhibition mostly above about 28%, no sharp cut-off; inactive = mostly below about 43%; note: 0% is about no effect
AMA1-RON2 inh: qHTS for Inhibitors of AMA1-RON; Towards Development of Antimalarial Drug Lead: Primary Screen. AID 720542, 2013. AlphaScreen AMA1-biotinylated RON2 peptide binding. Potency, µM (titrated, usually from 58.2 µM), without a hit: top-dose activity change, negative = inhibition, actives largely listed as inhibitors. actives 0.2% (n = 360,000);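 note: potency is the fitted concentration of half-maximal effect; 0% = vehicle wells and -100% = peptide control; nearly all actives have a fitted effect of over 45% in size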
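AMA1 (3D7) with his tag at 25 nM final met compounds first, then biotinylated RON2 peptide at 25 nM; detection used donor plus acceptor beads, 10 µg/mL apiece, read by AlphaScreen after 30 min at room temperature.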
Active calls of the source: *; u = inconclusive; x = not tested or not shown; + = active, no number; [ ] = remark or other dose. Rows were chosen to be rich in hits. Some 19% of all compounds tested hit in one or more screens of this group. Unless noted, calls come from the whole dose curve; as a rule, active = well fitted curve in the direction sought with a large enough effect; inconclusive = small, poorly fitted or top-dose-only effect, or another doubt; inactive = no such curve, though single readings can be large; an effect the other way counts as inactive or inconclusive.

SMILES | Pf growth 96h | CHX counter | Pf growth 48h | SARS PLpro yeast | Shiga toxin inh | AMA1-RON2 inh
C#CCn1c(S(=O)(=O)Cc2ccc(C)cc2)nc(-c2ccccc2)c1-c1ccccc1 | u | 8 | u | -5% | -10 | -19%
Nc1c(-c2ccc(F)cc2)nc2ncccn12 | x | x | x | x | x | 11%
O=C(NCc1ccccc1)c1c[nH]c2ccccc2c1=O | u | 1 | -26% | -6% | 15 | -1%
Cc1c(Cl)cccc1N=c1c([N+](=O)[O-])nn(-c2ccccc2)n1O | u | -4 | x | 4% | -10 | -11%
O=Cc1cccn1Cc1ccccc1[N+](=O)[O-] | 9.3µM* | 33* | -2% | -12% | 13 | 8%
CCC(C)NC(=O)c1c(-c2cc(Cl)c(OC)c(Cl)c2)noc1C (centres undefined) | u | -1 | 0% | -8% | -10 | -9%
COc1cccc(C(=O)NCCC2=CCCCC2)c1OC | 17% | 33* | 72% | -2% | 108* | 2%
CCOC(=O)c1ccc(OCC(=O)c2ccc(O)cc2O)cc1 | 53% | 18* | 76% | -9% | 50* | 0%
Oc1ccc(N=Nc2ccccc2C(F)(F)F)c2cccnc12 | 0.93µM* | -6 | 1.5µM* | 2% | -4 | 76%
COc1ccc(-c2nn(-c3ccccc3)cc2/C=N/Nc2ccc(Cl)c(C(=O)O)c2)cc1OC | -1% | 19* | u | -1% | 72* | 9%
NC(=O)[C@@H]1CCCN1Cc1nc(-c2ccccc2)no1 | u | -1 | 22% | 1% | 7 | -5%
COc1ccc(-n2c(SCC(=O)C(C)(C)C)nc3c(sc(=S)n3-c3ccccc3)c2=O)c(OC)c1 | 0% | 4 | 2.1µM* | 1% | -5 | 3%
CCCS(=O)(=O)c1c(S(=O)(=O)CCC)c2cnccn2c1C(=O)c1ccc(F)cc1 | -20% | 1 | 13µM* | -1% | 4 | 1%
Fc1ccc(-c2nnn(Cc3ccc(F)cc3Cl)n2)cc1 | -7% | 24* | 34% | -4% | 105* | 87%
Cc1ccccc1NC(=O)c1ccccc1O | 1% | 24* | u | -36% | 20 | -1%
O=C(c1ccc(-n2cccc2)cc1)N1CCN(Cc2ccccc2)CC1 | 36% | 16 | 58% | 1% | 2 | -26%
CC1CCc2c(C(=O)NCC3CCCO3)csc2C1 (centres undefined) | -1% | 86* | 40% | -7% | 98* | 4%
CCOc1cc(NC(=O)c2ccco2)c(OCC)cc1NC(=O)c1ccco1 | 13% | -6 | u | -1% | -7 | 9%
CN(C(=O)COC(=O)c1ccc([N+](=O)[O-])cc1N)c1ccccc1 | u | 1 | u | 1% | -5 | -14%
O=C(NCCc1ccc(F)cc1)C(=O)NCC1CCCN1S(=O)(=O)c1cccs1 (centres undefined) | u | x | 13µM* | 2% | x | -9%
Cc1ccc(NC(=O)CSc2n[nH]c(-c3cccnc3)n2)c(Br)c1 | u | -8 | 25% | -3% | -8 | 0%
CC(C)CCNC(=O)c1onc(CSc2nc3ccccc3[nH]2)c1C(=O)NCCC(C)C | 2.3µM* | 1 | u | 0% | 12 | 1%
COC(=O)c1ccccc1NC(=O)C1CCCCC1C(=O)O (centres undefined) | u | -3 | 7% | 2% | -6 | -1%
CC1=CC2=NC(=O)/C(=C\c3cc(C)n(-c4ccc(F)cc4)c3C)C(=N)N2O1 | u | -5 | 4.7µM* | -11% | -12 | 14%
Cc1cc(C)cc(C(=O)Nc2nnc(SCC(=O)N3CCCc4ccccc43)s2)c1 | 10% | 2 | 15% | 5% | -4 | 9%[2.32 µM]
O=C(CCNS(=O)(=O)c1c(Cl)cccc1Cl)OCC(=O)c1ccccc1F | 67% | 11 | 6% | 3% | + | 9%[11.6 µM]
CCC(=O)N1CCc2cc(S(=O)(=O)CCC(=O)Nc3cccc(C)n3)ccc21 | u | -3 | -13% | 0% | 10 | 13%
COc1cc(C(=O)Nc2cccc(C)c2C)c(Br)c(OC)c1OC | 12% | 7 | -15% | 0% | -4 | -1%
COCCCn1c(=O)c2ccccc2n(CC(=O)NC2CCCCC2)c1=O | 12% | -9 | u | 1% | 5 | -1%
